# Test results taken from PubChem BioAssay (Tox21).
# Records with an inconclusive call do not appear. Where a call stands in place of a potency, no number is given. Values without a mark were called inactive. Activity calls are given as the source filed them. Calls follow the shape of the full dose curve.
# Target: Retinoic acid receptor RXR-alpha (Homo sapiens) (UniProt P19793)
# Assay: qHTS assay to identify small molecule agonists of the RXR signaling pathway (AID 1159527); also: nearly all actives have a fitted effect of over 35% in size
# Details: HEK293T RXRa-UAS-bla, beta-lactamase ratio, 16 h; series mostly up to 76.8 µM
# Source text: U.S. Tox21 Program National Center for Advancing Translational Sciences [NCATS] NIH Chemical Genomics Center [NCGC] U.S. Environmental Protection Agency [EPA] National Institutes of Environmental Health Sciences [NIEHS] National Toxicology Program [NTP] U.S. Food and Drug Administration [FDA] Tox21 Assay Overview: The Retinoid X receptor (RXR), a nuclear hormone receptor expressed in liver, spleen, placenta, epidermis, central nervous system. These receptors are able to form homo and heterodimers with other nuclear receptors and due to this heterodimerizing ability, RXR functions as master regulators producing diverse physiological effects. Three subtypes of RXR exist; alpha, beta and gamma. Retinoid X receptor alpha (RXR-alpha) has potential roles in metabolic signaling pathways, skin alopecia, dermal cysts, cardiac development, insulin sensitization etc. Therefore screening environmental chemicals on RXR-alpha signaling can be used for the studies focused on such therapeutic applications. For quantification of RXR-alpha ligands signaling, GeneBLAzer RXR alpha-UAS-bla HEK 293T (Life Technologies, Carlsbad, CA) cells containing a beta-lactamase reporter-gene under control of Retinoid X receptor-alpha response element were used to screen Tox21 10K library.
# Tox21 Assay Protocol Summary: RXR-alpha HEK 293T cells were dispensed at 2,000 cells/6 uL of assay medium containing 2% charcoal-stripped FBS using a Multidrop Combi (ThermoFisher Scientific, Waltham, MA) dispenser. The assay was performed in black wall/clear-bottom 1536-well plates (Greiner Bio-One North America Inc. Monroe, NC). 9-cis retinoic acid was used as a positive control in the agonist mode screen. After the assay plates were incubated at 37 C and 5% CO2 for 5 hr, 23 nL of compounds dissolved in DMSO, positive controls or DMSO only were transferred to the assay plate by a Pintool station (Kalypsys, San Diego, CA). The assay plates were incubated at 37 C and 5% CO2 for 16 hr. One uL of LiveBLAzer B/G FRET substrate (Life Technologies) was added using a Flying Reagent Dispenser (Aurora Discovery, San Diego, CA) and the plates were incubated at room temperature for 2 hr. Fluorescence intensity (405 nm excitation, 460/530 nm emission) was measured using an Envision plate reader (PerkinElmer, Shelton, CT).
# Potency is read from the fitted curve at half-maximal effect.
# Chain of Retinoic acid receptor RXR-alpha (Homo sapiens) (P19793 whole entry, looked up): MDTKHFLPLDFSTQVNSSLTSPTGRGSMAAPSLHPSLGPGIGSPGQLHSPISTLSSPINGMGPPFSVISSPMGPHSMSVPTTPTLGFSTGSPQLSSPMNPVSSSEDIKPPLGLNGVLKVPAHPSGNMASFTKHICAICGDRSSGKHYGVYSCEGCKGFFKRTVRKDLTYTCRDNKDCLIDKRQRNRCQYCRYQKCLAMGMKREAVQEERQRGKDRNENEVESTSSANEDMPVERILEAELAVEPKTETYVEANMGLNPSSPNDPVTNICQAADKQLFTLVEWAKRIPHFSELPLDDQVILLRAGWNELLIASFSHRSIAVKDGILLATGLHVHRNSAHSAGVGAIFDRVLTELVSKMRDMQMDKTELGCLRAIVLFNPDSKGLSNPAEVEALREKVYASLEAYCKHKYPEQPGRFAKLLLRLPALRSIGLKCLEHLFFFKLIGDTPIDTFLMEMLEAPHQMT
Structure (SMILES),Potency,activation
CN(C)CC[C@@H](c1ccc(Cl)cc1)c1ccccn1,inactive,
NC(=O)NS(=O)(=O)c1ccc(Cl)cc1,inactive,
CCN1CC(CCN2CCOCC2)C(c2ccccc2)(c2ccccc2)C1=O (stereo not given),inactive,
CC(=O)N[C@@H](CC(C)C)C(=O)O,inactive,
O=C1CCCCC1C1CCCCC1 (stereo not given),inactive,
O=C(O)[C@@H](O)[C@H](O)[C@H](O)[C@@H](O)C(=O)O,inactive,
Cc1c(C(=O)NCCO)[n+](=O)c2ccccc2n1[O-],inactive,
CC(=O)Nc1ccc(C)c(Cl)c1,inactive,
CC(C)C(=O)OCC(C)(C)C(O)C(C)C (stereo not given),inactive,
NC1=NCC2c3ccccc3Cc3ccccc3N12 (stereo not given),inactive,
CCCCCCCCCC/C=C/C#N,inactive,
Cc1nnc(SCC2=C(C(=O)O)N3C(=O)[C@@H](NC(=O)Cn4cnnn4)[C@H]3SC2)s1,inactive,
CC1CN(c2ccccc2)NC1=O (stereo not given),inactive,
CC(C)c1ccccc1,inactive,
CO[C@@]1(NC(=O)CSCC#N)C(=O)N2C(C(=O)O)=C(CSc3nnnn3C)CS[C@@H]21,inactive,
CN1CCN(C2=Nc3cc(F)ccc3Cc3ccccc32)CC1,inactive,
C/C(=N\O)[C@@H](C)NCC(C)(C)CN[C@H](C)/C(C)=N/O,inactive,
Oc1ccccc1F,inactive,
CCCN(CCC)C(=O)C(CCC(=O)O)NC(=O)c1ccccc1 (stereo not given),inactive,
CN(C)Cc1ccccc1,inactive,

Structure (SMILES),Potency,activation
Nc1cccc(S(=O)(=O)O)c1,inactive,
CCN(O)CC,inactive,
CC(C)NCC(O)COc1ccc(CCOCC2CC2)cc1 (stereo not given),inactive,
CC(C)CCCCCCc1ccc(OCCOCCO)cc1,inactive,
CC1=CC(=O)CC(C)(C)C1=O,inactive,
Cc1cc(S(=O)(=O)O)c(N)cc1Cl,inactive,
CN(CC1(C)CCCO1)S(=O)(=O)c1ccc(Cl)c(S(N)(=O)=O)c1 (stereo not given),inactive,
COC(=O)/C=C(/C)N,inactive,
OCCN1CCN(CCO)CC1,inactive,
C[C@@H]1CN(c2c(F)c(N)c3c(=O)c(C(=O)O)cn(C4CC4)c3c2F)C[C@H](C)N1,,12.8% [at 15.8 µM]
NCCC(O)(P(=O)(O)O)P(=O)(O)O,inactive,
COC(=O)C(C)O (stereo not given),12.6 µM (active),
O=C(Cl)c1cccc([N+](=O)[O-])c1,inactive,
O=c1[nH]cnc2c1ncn2[C@@H]1O[C@H](CO)[C@@H](O)[C@H]1O,inactive,
NNS(=O)(=O)c1ccc(Oc2ccc(S(=O)(=O)NN)cc2)cc1,inactive,
CC(C)S,inactive,
COc1cc(C)ccc1C(C)C,inactive,
Cc1ccc(C)c(N)c1,inactive,
Clc1cccc(-c2cc(Cl)cc(Cl)c2)c1,inactive,
C[C@@H]1CN(c2c(F)c(F)c3c(=O)c(C(=O)O)cn(C4CC4)c3c2F)C[C@H](C)N1,,6.08% [at 15.8 µM]
